ERb coact inh: ER-beta (human) coactivator binding inhibition | Q92731 | TR-FRET ER-beta LBD / SRC1-Cy5 peptide binding; receptor agonist-loaded with 1 µM estradiol | inhibition, % at 25.6 µM | 1.3% of 86,000 active;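 active = compounds whose percent inhibition of the receptor-coactivator binding signal exceeds about 50% in the single-dose screen, limit read from the data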;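 also: 0% = receptor plus peptide wells without compound and 100% = peptide-only wells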
MRP-1 activ: activates MRP-1; H69AR cells + doxorubicin, viability rescue, CellTiter-Glo; viability increase, % at 10 µM; 0.61% of 140,000 active;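 active = viability gain under doxorubicin at or above a set limit, the compound median plus 3 SD, cut at about 4.7% in these data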;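 also: MRP-1 overexpressing cells given doxorubicin 25 µM after compound pretreatment; 18-22 h compound pretreatment then 72 h with doxorubicin before readout; 0% = doxorubicin-only wells and 100% = vehicle-treated cells without doxorubicin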
ERa coact inh: ER-alpha (human) coactivator binding inhibition. P03372. TR-FRET ER-alpha LBD / SRC-1 peptide, estradiol-bound. inhibition, % at 25.6 µM. 1.7% of 86,000 active. AID 629; in the data active = inhibition above about 50%;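 also: 0% = receptor plus peptide control and 100% = peptide only without receptor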
Target sequence (P03372 whole entry, looked up, the tested form may be a part): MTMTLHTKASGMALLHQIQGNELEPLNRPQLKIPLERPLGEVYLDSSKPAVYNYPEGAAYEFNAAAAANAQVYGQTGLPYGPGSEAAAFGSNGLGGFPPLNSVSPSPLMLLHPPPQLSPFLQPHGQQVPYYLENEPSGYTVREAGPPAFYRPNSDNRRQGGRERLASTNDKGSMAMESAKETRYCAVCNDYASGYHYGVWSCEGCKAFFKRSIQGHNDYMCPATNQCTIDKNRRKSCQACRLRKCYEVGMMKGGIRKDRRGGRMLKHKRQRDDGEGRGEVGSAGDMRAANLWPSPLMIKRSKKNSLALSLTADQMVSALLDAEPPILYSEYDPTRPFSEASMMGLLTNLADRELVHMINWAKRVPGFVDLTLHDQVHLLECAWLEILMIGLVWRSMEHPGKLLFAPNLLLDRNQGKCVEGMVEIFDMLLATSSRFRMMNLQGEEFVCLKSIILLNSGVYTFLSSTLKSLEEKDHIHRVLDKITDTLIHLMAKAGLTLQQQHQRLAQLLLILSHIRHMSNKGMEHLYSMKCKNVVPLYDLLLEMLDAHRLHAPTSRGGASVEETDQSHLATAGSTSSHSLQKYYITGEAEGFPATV
ERa coact pot: enhances coactivator binding to human estrogen receptor alpha. TR-FRET ERalpha-LBD/SRC-Cy5 coactivator binding, 2 h; 100 = basal binding, no effect. 1.3% of 86,000 active. P03372. coactivator binding (% of control), % at 25.6 µM; in the data active = activity above about 200%;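 also: binding measured in presence of low estradiol as agonist stimulus; 0% = peptide alone without receptor and 100% = receptor with peptide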
MRP reversal: reverses drug resistance mediated by MRP; differential viability (reversal), % at 10 µM; 0.04% of 85,000 active; H69AR cells + 2 uM doxorubicin, CellTiter-Glo, 72 h;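 active = viability drop by adding the cancer drug above about 55%, with treated viability meeting a 40% cutoff, limit read from the data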;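 also: viability without doxorubicin minus viability with 2 µM doxorubicin for each compound; larger differential means the compound sensitizes cells more to doxorubicin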
Numbers without * were called inactive; · = no result shown; [ ] = another dose, or the depositor's remark. Most compounds without a hit are left out; they make up all but 2.7% or so of the library.

SMILES	ERb coact inh	MRP-1 activ	ERa coact inh	ERa coact pot	MRP reversal
CCOC(=O)CSC1=NC(=O)/C(=C\c2ccc(Cl)cc2)S1	·	-3.2	·	·	·
CCOc1ccccc1N1CCN(c2nc3ccccc3nc2C(C#N)C(=O)OC(C)C)CC1 (centres undefined)	-1.5	·	2.4	95.3	2.3
O=C(N/N=C/c1ccc(O)c(O)c1O)/C(=C/c1ccc([N+](=O)[O-])cc1)NC(=O)c1ccccc1	71.0*[fluorescence artefact?]	-0.1	89.0*[fluorescence artefact?]	42.6	-11.6
CC(C)CNC(=O)COc1cccc(C(=O)NCc2ccccc2)c1	·	-1.9	·	·	·
CS(=O)(=O)c1ccc2nc(NC(=O)Cc3ccccc3)sc2c1	10.0	·	4.1	98.5	-9.0
COc1ccc(-c2cc3nc4c(c(=O)n3[nH]2)CCC4)cc1	42.9	-1.1	52.0*[fluorescence artefact?]	39.5	12.4
COc1ccc(NS(=O)(=O)c2cc(OCC(N)=O)c(C)cc2Cl)cc1	·	-1.4	·	·	·
CC(=O)Oc1ccc(C(=O)Nc2ccc3c(c2)C(=O)N(CCC(=O)O)C3=O)cc1	-14.5	-0.2	-37.4	708.7*[fluorescence artefact?]	11.5
C=C(Cl)COc1ccc2c(CCCC)cc(=O)oc2c1	3.9	6.2*	-0.3	103.0	17.9
COC(=O)C1=C(C)NC(C)=C(C(=O)OC)C1c1cc2cc(C)ccc2[nH]c1=O	4.3	-3.5	0.8	113.7	5.4
CCN(CC)c1ccc(-c2c(C#N)c(N)nc(OC)c2C#N)cc1	25.6	-1.5	21.1	212.5*[fluorescence artefact?]	-6.8
Cc1ccc2c(=O)cc(C(F)F)oc2c1	5.3	0.1	55.2*[fluorescence artefact?]	65.3	-0.7
Cn1nnnc1SCCNS(=O)(=O)c1ccccc1	2.6	1.1	10.5	143.9	3.4
COc1ccc(CN=C2NC(=O)CC(C(=O)Nc3ccc(F)cc3)S2)cc1 (centres undefined)	·	6.7*	·	·	·
COc1cc2c(=O)n(Cc3ccco3)c(=O)n(CC(=O)c3cccc(Br)c3)c2cc1OC	16.0	-1.4	24.7	282.9*[fluorescence artefact?]	0.3
COc1ccc(NS(=O)(=O)c2cc(NC(=O)CNC(=O)c3ccc(C)s3)ccc2Cl)cc1	·	14.3*	·	·	·
CCCN1Cc2cccc(C(=O)Nc3ccc(N4CCN(CC)CC4)cc3)c2C1=O	15.7	·	15.6	85.4	-15.2
CCOC(=O)CN1CC23C=CC(O2)C(C(=O)Nc2cc(OC)ccc2OC)C3C1=O (centres undefined)	69.1*	-0.7	72.0*[fluorescence artefact?]	41.1	2.7
COC(=O)c1c[nH]n2c(=O)cc(CCl)nc12	·	0.1	·	·	·
Cc1ccc(NC(=O)c2sc3nc4c(c(-c5ccco5)c3c2N)CCC4)cc1	42.5	0.5	59.1*	72.3	-6.2
CCCCNC(=O)c1onc(CSc2cccc3ccccc23)c1C(=O)O	·	-0.9	·	·	·
O=C(Oc1ccc2c(c1)OCO2)c1cc2c(s1)CCC2	83.3*	-1.2	92.5*[fluorescence artefact?]	11.2	-1.5
O=C(O)CCC(=O)N1CCN(c2ccc(C(=O)c3ccc(F)cc3)cc2)CC1	-6.6	-1.2	12.9	249.3*	12.5
CCOC(=O)CC(=O)Nc1ccccc1C(=O)O	·	1.2	·	·	·
CNS(=O)(=O)c1ccc(NC(=O)c2ccccn2)cc1	·	1.2	·	·	·
SMILES	ERb coact inh	MRP-1 activ	ERa coact inh	ERa coact pot	MRP reversal
COc1ccc(NS(=O)(=O)c2cccc(N/C(=N\S(=O)(=O)c3ccccc3)c3ccc(F)cc3)c2)cc1	·	-4.2	·	·	·
Cc1ccc2[nH]c(=O)c(C3C(C#N)=C(N)Oc4c3ccc3cccnc43)cc2c1 (centres undefined)	60.9*	-6.3	78.8*	49.3	-12.3
O=C(O)c1ccc(N/N=C/c2cccc(F)c2)cc1	·	0.8	·	·	·
COc1cccc(-c2nc(Oc3cc(C)cc(C)c3)c3ccccc3n2)c1O	·	-4.6	·	·	·
CCC(C)n1cnc2c(c1=O)c1nc3ccccc3nc1n2Cc1ccc2c(c1)OCO2 (centres undefined)	11.2	-1.6	1.8	122.8	18.2
Cc1nnc(N/N=C/c2ccc(O)c([N+](=O)[O-])c2)[nH]c1=O	·	0.0	·	·	·
O=C(COc1ccc(Cl)cc1)NCc1nnc(SCC(=O)N2CCCCC2)o1	-1.8	0.7	-6.5	108.1	8.0
O=C(Nc1nnc(SCc2ccc(Cl)cc2)s1)C1CCCO1 (centres undefined)	-3.5	-1.0	-8.5	106.6	1.2
COc1ccc(OC)c(C2C(C(=O)c3ccco3)=C(O)C(=O)N2CCCN2CCOCC2)c1 (centres undefined)	1.1	·	8.4	91.8	-6.0
Cc1nn2c(c1-c1ccccc1)NC1=C(C(=O)CCC1)C2c1cccnc1 (centres undefined)	-1.9	·	-4.6	109.4	-1.3
CC(C)CC(=O)Nc1ccc(C(=O)COc2ccc(-c3nnco3)cc2)cc1	30.9	0.2	69.6*	49.4	11.1
O=C(NN=C1c2ccccc2-c2ccccc21)c1cccc(Br)c1	·	-4.5	·	·	·
CCN1C/C(=C/c2cccc([N+](=O)[O-])c2)C(=O)/C(=C/c2cccc([N+](=O)[O-])c2)C1	·	-4.6	·	·	·
Cc1cc(N2CCC(C)CC2)nc2cccc(O)c12	-3.1	-3.9	-11.4	550.2*[fluorescence artefact?]	-16.2
O=C(Cc1cccs1)Nc1nnc(COc2ccccc2)s1	36.9	·	55.7*	76.3	8.7
CCCCOC(=O)CSc1nnc(-c2cc(OC)c(OC)c(OC)c2)o1	2.0	-2.4	-4.2	99.8	12.4
Cc1ccc(/C=C/C(=O)N2CCC(Cc3ccccc3)CC2)cc1	·	-1.8	·	·	·
Cc1ccccc1C(=O)NNC(=O)CSc1nnc(-c2ccncc2)n1-c1ccccc1	·	-1.6	·	·	·
CCN1CCN(c2ccc(NC(=O)c3cccc4ncccc34)cc2)CC1	63.1*[fluorescence artefact?]	-1.4	50.0*[fluorescence artefact?]	25.3	-7.4
Nc1c(C(=O)Nc2ccccc2)sc2nc3c(c(-c4ccco4)c12)CCC3	35.7	-0.9	28.2	77.9	-8.8
Oc1ccccc1-c1nc(N2CCCC2)c2ccccc2n1	56.4*[fluorescence artefact?]	-0.8	56.1*[fluorescence artefact?]	216.7*[fluorescence artefact?]	4.2
Cc1nn(Cc2c(F)c(F)c(F)c(F)c2F)c(C)c1NC(=O)c1ccc(COc2ccc(F)cc2)o1	·	6.7*	·	·	·
Cc1ccc(S(=O)(=O)NCCSc2nnnn2C)cc1	75.0*[fluorescence artefact?]	-1.3	-1.3	112.3	6.1
Cc1ccc(-n2c(SCC(=O)NCc3ccco3)nnc2-c2cccnc2)cc1	-11.0	-2.5	-11.7	115.2	17.5
COCCCNC(=O)Cn1nnc(-c2ccc(NC(=O)c3ccc(F)cc3)cc2)n1	45.9	-0.9	48.4	257.9*[fluorescence artefact?]	-3.4
SMILES	ERb coact inh	MRP-1 activ	ERa coact inh	ERa coact pot	MRP reversal
CN(C)c1cc[n+](Cc2c(Cl)cccc2Cl)cc1	-29.9	-2.4	-24.9	115.0	1.2
COCc1nnc(NC(=O)CCCOc2ccccc2)s1	0.9	0.7	-5.5	95.2	5.4
COc1cccc(N=C2SC(C(=O)Nc3ccc(F)cc3)CC(=O)N2C)c1 (centres undefined)	3.6	-3.0	-1.4	93.5	-20.2
CC1CCN(c2nc(-c3ccccc3O)nc3ccccc23)CC1	46.0	-1.0	38.7	471.5*[fluorescence artefact?]	-2.9
CSc1nc2ccccc2n1Cc1cccc(F)c1	74.9*[fluorescence artefact?]	-1.1	1.9	92.8	·
CCCSc1nc(N)c(C#N)c(-c2ccc(C)cc2)c1C#N	·	-3.5	·	·	·
CC(=O)c1ccc(NC(=O)CCCN2C(=O)/C(=C/C(C)=C/c3ccccc3)SC2=S)cc1	·	6.1*	·	·	·
COc1ccc(OCc2nc3ccc(S(=O)(=O)Nc4ccccc4Cl)cc3[nH]2)cc1	·	6.0*	·	·	·
O=C(Nc1cccc(C(F)(F)F)c1)c1ccc2nc(-c3ccco3)c(-c3ccco3)nc2c1	81.5*[fluorescence artefact?]	-1.6	84.3*[fluorescence artefact?]	16.2	-23.6
CCCCCn1c(SCC#N)nc2cc(C(=O)NCC3CCCO3)ccc2c1=O (centres undefined)	46.9	-1.3	55.7*[fluorescence artefact?]	248.3*[fluorescence artefact?]	-9.2

High-throughput results deposited in PubChem BioAssay by several laboratories.
